Drawing on PubChem BioAssay (NCI), this text covers growth for 25 compounds.

Several values for one entry are separate records, joined by “and”; a condition that tells them apart may be missing. Equal values may be shown once. This is part of a sample that, as a whole, favours compounds with a hit. Of some 83,000 tested, about 20% had one in any assay.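 Activity criterion: percent growth below 10, measured after cells in 96-well plates were exposed to a single compound concentration for 48 hours.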 Unmarked numbers belong to inactive results. Activity calls are given as the source filed them.

In the experiment the test system is HL-60(TB) leukemia. The experiment is described as follows: NCI-60 one-dose screen, 48 h (100 = growth as untreated, 0 = no growth, -100 = all killed). As to conditions: 10 µM unless noted.
`Cn1cc([C@@H]2Nc3ccc4[nH]ncc4c3[C@H]3[C@H]4CCC(C4)[C@H]32)c(C(F)(F)F)n1`: the growth was 7.12% (active).

For `CCc1cccc(CC)c1NC(=O)c1sc2nc3c(cc2c1N)CCCC3`, the growth is 41%.

Consider `OCCN1CCN(CCO)CC1`, for which the growth was 108% and 102% and 96.2%.

`COc1cc(CSc2nc3ccc(Cl)cc3c(=O)n2Cc2ccccc2)cc(OC)c1OC`: the growth was 14.7%.

For the compound `Cc1ccc(NC2=C(Cl)C(=O)c3nc(C)ccc3C2=O)cc1`, the growth is -10.8% (active).

On to `OCCN(CCO)c1ccc2ccccc2c1`, for which the growth is 87.9%.

With `Cc1c(C(=O)OC(=NC2CCCCC2)NC2CCCCC2)sc2c1c(=O)nc1c(C#N)n[nH]n12`, the growth was 124%.

On to `N#CC(C#N)=NO`, for which the growth is 104%.

`O=C(CCC(=O)N/N=C/c1ccccc1O)N/N=C/c1ccccc1O`: the growth was 7.25% (active).

Consider `O=C1NN(C(=O)c2ccccc2)C(c2ccc(Cl)c(Cl)c2)=C/C1=C\c1ccccc1[N+](=O)[O-]`, for which the growth is 12.7% [6.75 µM].

As for `CCCCCC(=O)Oc1ccc(/C(=C(\C)c2ccc(OC)cc2)c2ccc(OCCN3CCCCC3)cc2)cc1`, the growth is 42.7%.

Take `O=c1ccn(-c2ncnc3nc[nH]c23)cc1`: the growth is 92.7%.

As for `COc1ccc2oc3cc(NCCN(C)C)ccc3c(=O)c2c1`, the growth was 22%.

For the compound `CC12CCC3c4ccccc4CCC3(CO1)C2` (stereo not given), the growth is 87.7%.

In the case of `O=C(N/N=C/c1cccc2ccccc12)C1CC1`, the growth was 71.3% and 95.7%.

`COC(=O)c1c2c(c(C)[n+]([O-])c1C)C(=O)C(NCc1ccc(O)cc1)=CC2=O`: the growth is -8.85% (active).

For the compound `NC(N)=N/N=C(/c1ccccc1)c1ccc(Cl)cc1`, the growth is 105%.

On to `CN[C@]12CC3(C=CC(=O)C=C3)O[C@@]1(Cc1ccc(OC)cc1)N(C)C(=O)N2`, for which the growth is -3.53% (active).

On to `CC(C)(C)c1ccc(O)c(-c2ccccc2)c1`, for which the growth is 0.4% (active).

Turning to `CCOc1ccc(-c2nonc2NC(=O)c2cccc(C)c2)cc1OCC`, the growth is 73%.

Regarding `COc1cnc2c(c1)C(=O)c1c-2n(CCCN2CCNCC2)c(=O)c2cc(F)ccc12`, the growth was -25% (active).

On to `Cc1c2c(cc[n+]1Cc1ccc(F)cc1)c1ccc(OCc3cccc(F)c3)cc1n2Cc1cccc(F)c1`, for which the growth was -49.3% (active).

As for `O=c1c2ccccc2oc2ccc(OCCCCCN3CCCCCC3)cc12`, the growth is 38%.

In the case of `O=C(Nc1ccc(-c2nc(-c3cccc(OCCN4CCOCC4)c3)c(-c3ccnc(Br)c3)[nH]2)cc1)c1ccccc1`, the growth is -41.2% (active).

As for `O=C1c2ccccc2C(=O)c2c1ccc1[nH]c(CCl)nc21`, the growth was -37.4% (active).
